# Screening data: PubChem, National Center for Advancing Translational Sciences (NCATS)
# In the library only some 7.3% were active in any assay of this set; here they are far more common.
# NPC1 promoter act = qHTS Assay for NPC1 Promoter Activators; Huh7 NPC1 promoter luciferase reporter, 24 h; Potency, µM (top dose mostly 9.22 µM), inactives show top-dose activation, actives largely listed as activators; 320,000 tested, 2.4% active; AID 485313, 2010; further: % of control where 0% means no effect; nearly all actives have a fitted effect of over 60% in size
#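 Quantitative HTS used a cell-based reporter: Huh7 cells stably bearing the NPC1 promoter upstream of luciferase were treated with compounds for 24 h, and promoter activation was read as luminescence.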
# ELG1 genotoxic = qHTS screen for small molecules that induce genotoxicity in human embryonic kidney (HEK293T) cells expressing luciferase-tagged ELG1; HEK293T ELG1-luciferase reporter, luminescence, 16 h; Potency, µM (titrated, usually from 46 µM), for inactives: at the highest dose activity change, positive = activation, actives largely listed as activators; 330,000 tested, 1.3% active; AID 504466, 2011; further: % of control where 0% means no effect; nearly all actives have a fitted effect of over 60% in size
#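 ELG1-luciferase HEK293T cells, 2,000/well; compound pinned in; 16 hr, 37 °C, 5% CO2; ONE-Glo, 30 min RT; luminescence on CCD imager.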
# Rab9 promoter act = qHTS Assay for Rab9 Promoter Activators | Huh7 Rab9 promoter-luciferase reporter, luminescence, 24 h | Potency, µM (series often up to 9.22 µM), without a hit: at the top dose activation, negative = inhibition, actives largely listed as activators | 320,000 tested, 2.8% active; further: % of control where 0% means no effect; nearly all actives have a fitted effect of over 60% in size
#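 Promoter activation is measured as luciferase luminescence in Huh7 cells stably transfected with a Rab9 promoter–luciferase construct, following 24 h compound exposure at 37 °C and 10 min reagent incubation at ambient temperature.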
# KinaseGlo FLuc = Counterscreen for Luciferase (Kinase-Glo TM) Inhibition; Kinase-Glo luciferase, ATP luminescence, 8 min; Potency, µM (top dose mostly 38.3 µM), without a hit: top-dose activity change, negative = inhibition, usual class: inhibitors; 200,000 tested, 0.28% active; AID 1379, 2008; further: on the % scale 0 is the no-effect control and ±100 the full control effect; nearly all actives have a fitted effect of over 60% in size
#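 Luminescence was the read-out, taken after 8-minute incubation at ambient temperature. Luciferase turned over luciferin with 10 uM ATP in imidazole pH 7.2 buffer containing KCl, MgCl2, Tween 20 and BSA.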
# SMN2 splice up = qHTS Assay for Enhancers of SMN2 Splice Variant Expression | HEK293 SMN2-luciferase splicing reporter, luminescence, 30-36 h | Potency, µM (doses to about 46.1 µM), for inactives: at the highest dose activity change, positive = activation, hits mostly activators | 210,000 tested, 2.8% active; further: % of control where 0% means no effect; nearly all actives have a fitted effect of over 55% in size
#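 HEK293 cells carry an SMN2 […]–luciferase reporter in which exon 7 inclusion puts luciferase in frame. Cells were plated 10-12 h before compound addition, then incubated 30-36 h at 37C. ONE-Glo luminescence was read; sodium butyrate at 4.5 mM final served as control.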
# FLuc modulator = qHTS profiling assay for firefly luciferase inhibitor/activator using purifed enzyme and Km concentrations of substrates (counterscreen for miR-21 project) | purified FLuc, Km substrates, luminescence inhibition | 360,000 tested, 6.9% active | Potency, µM (top dose mostly 57.5 µM), inactives show top-dose activity change, negative = inhibition, usual class: inhibitors | AID 588342, 2011 | Luciferin 4-monooxygenase (Photinus pyralis), P08659;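 further: plate controls were vehicle for no effect and reference inhibitor for full effect; nearly all actives have a fitted effect of over 55% in size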
# Target sequence (P08659 whole entry, looked up): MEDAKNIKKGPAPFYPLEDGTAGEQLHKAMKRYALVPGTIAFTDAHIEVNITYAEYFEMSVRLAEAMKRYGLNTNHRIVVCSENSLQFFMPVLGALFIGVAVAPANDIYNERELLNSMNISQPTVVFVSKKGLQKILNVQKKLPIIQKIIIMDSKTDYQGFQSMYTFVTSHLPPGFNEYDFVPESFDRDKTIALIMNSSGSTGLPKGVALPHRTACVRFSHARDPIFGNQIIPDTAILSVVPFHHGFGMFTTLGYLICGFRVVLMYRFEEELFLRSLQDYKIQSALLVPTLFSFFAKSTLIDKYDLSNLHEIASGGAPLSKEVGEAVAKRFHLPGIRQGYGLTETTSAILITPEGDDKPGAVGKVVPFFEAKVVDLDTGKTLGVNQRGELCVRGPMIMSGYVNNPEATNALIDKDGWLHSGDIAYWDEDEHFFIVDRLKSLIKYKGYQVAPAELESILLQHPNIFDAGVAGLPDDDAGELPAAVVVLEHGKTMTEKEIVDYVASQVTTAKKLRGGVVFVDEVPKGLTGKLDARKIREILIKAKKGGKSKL
#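 Biochemical qHTS of compounds, final roughly 60 µM downward over six points, against 10 nM purified firefly luciferase using Km concentrations of substrates (10 uM D-luciferin, 10 uM ATP) in Tris acetate pH 7.5 buffer; luminescence output.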
# Active calls of the source: *; u = inconclusive; x = not tested or not shown; [ ] = remark or other dose. The call rests on the fitted dose curve; in most records, active means well fitted curve in the direction sought with a large enough effect; inconclusive means small, poorly fitted or top-dose-only effect, or another doubt; inactive means no such curve, though single readings can be large; an effect the other way counts as inactive or inconclusive. Potency means the concentration at half of the fitted maximal effect.
SMILES,NPC1 promoter act,ELG1 genotoxic,Rab9 promoter act,KinaseGlo FLuc,SMN2 splice up,FLuc modulator
CNC(=O)Cn1c(=O)c2cccn2c2ccc(F)cc21,x,x,x,x,x,1%
COc1cc(-c2nc3ccccn3c2/N=C/c2ccc(F)cc2)ccc1O,0%,6%,16%,-1%,3%,u
COC(=O)c1ccc(CSc2nnc3c(n2)[nH]c2ccccc23)cc1,-2%,1%,-4%,x,x,-1%
O=C(NCc1cccc(Cl)c1)C1CCCN(c2ncnc3onc(-c4ccc(F)cc4)c23)C1 (stereo not drawn),x,x,x,x,x,-10%
N#CC(CC(=O)O)=C(c1ccccc1)c1ccccc1,x,x,x,0%[7.66 µM],2%[9.22 µM],x
Fc1ccc(/C=N/NC2=Nc3cccc4cccc2c34)cc1,1.6µM*,12µM*,1.6µM*,-5%,11µM*,1.7µM*
Cc1ccc(S(=O)(=O)N2CCOCC2)cc1NC(=O)COC(=O)CCOc1ccc(C(C)(C)C)cc1,0%,4%,-9%,x,x,3.8µM*
Fc1ccccc1C1CCN(Cc2nc(CC3CC3)no2)C1 (stereo not drawn),u,u,u,x,x,17µM*
Cc1ccc(CNC(=O)c2cc3c(=O)n(Cc4cccnc4)ccc3nc2C)cc1,x,x,x,x,x,-1%
N/C(=N\OC(=O)c1ccc([N+](=O)[O-])cc1)c1ccc(Br)cc1,8%,u,3%,x,x,u
O=C(Nc1ccc2ccccc2c1)c1cc(F)c(F)cc1Cl,2µM*,u,u,x,x,3.4µM*
COC(=O)c1ccc(CSc2nc(N)cc(N)n2)cc1,26%,15µM*,30%,-1%,7%,u
O=C(Nc1ccccn1)c1ccc2c(=O)n3c(nc2c1)CCCCC3,1µM*,u,0.56µM*,x,x,4.8µM*
COc1ccc(NC(=O)c2sc(SCc3ccccc3)nc2N)cc1,16%,-3%,19%,7%,-1%,u
Cc1ccsc1/C=N/N=C1\C(=O)Nc2ccccc21,u,10%,23%,-1%,0%,u
CC(C)c1ccc(NC(=S)NCc2cccs2)cc1,24%,u,20%,-2%,17%,15µM*
Cc1ccc(SCC(=O)Nc2ccc(N3CCN(C)CC3)c(F)c2)c(C)c1,12%,3%,4%,0%,-15%,12µM*
CC(C)(C)c1ccc(C(=O)Nc2cccc(C(=O)N3CCOCC3)c2)cc1,1.3µM*,u,0.89µM*,x,x,0.54µM*
O=c1c2sccc2n(Cc2cc(=O)n3cc(Cl)ccc3n2)c(=O)n1-c1ccccc1,x,x,x,x,-14%,4%
CCOC(=O)c1c(C)[nH]c(N=Nc2cccc(OC)c2)c1C,1.8µM*,u,1.1µM*,-1%,14µM*,1.7µM*
CN(C)S(=O)(=O)c1ccc2c(c1)c(=O)c(C(=O)N1CCN(c3cccc(Cl)c3)CC1)cn2C,x,x,x,x,8%,4%
COc1cccc(-c2nn3c(-c4cccc(C)c4)nnc3s2)c1,-9%,12%,8%,11%,3%,19µM*
CCCc1cc2c(=O)c(-c3ccc4c(c3)OCCO4)coc2cc1OS(C)(=O)=O,u,0%,3.2µM*,5%,u,5.4µM*
O=C1N=C(N2CCCCC2)S/C1=C/C1=Cc2ccccc2OC1,12%,u,20%,1%,9%,2.4µM*
CN1C(=O)C(CC(=O)O)S/C1=N\N=C\c1ccc(O)cc1O (stereo not drawn),-14%,0%,3%,x,x,15µM*
SMILES,NPC1 promoter act,ELG1 genotoxic,Rab9 promoter act,KinaseGlo FLuc,SMN2 splice up,FLuc modulator
CNC(=O)C(=O)Nc1nc(C23CC4CC(CC(C4)C2)C3)cs1,u,13%,3.2µM*,5%,x,-19%
COc1ccc2nc(N(Cc3cccnc3)C(=O)CCc3ccccc3)sc2c1,x,x,x,x,x,2%
Cc1ccc(C(=O)N2CCc3ccccc32)o1,2.2µM*,u,1.6µM*,13µM*,7.9µM*,9.5µM*
O=C(NCCCO)c1cc2c(cn1)[nH]c1ccccc12,28%,14%,u,x,x,17µM*
Cc1cc(/C=N/NC(=O)c2ccncc2)c(C)n1-c1cccc(C(F)(F)F)c1,-2%,4%,-5%,x,x,-2%
CCOC(=O)c1sc(NC(C)=O)nc1C,0%,3%,-9%,-2%,9%,2%
Cc1ccccc1NC(=O)c1csc2c1CCCC2,u,26µM*,29%,-15%,u,19µM*
O=C(Cn1cc(SCc2ccc(C(F)(F)F)cc2)c2ccccc21)N1CCCCC1,x,x,x,x,x,-14%
COC(=O)c1ccc(NC(=O)CCN2CCCCC2)cc1,-1%,-6%,1%,-4%,-10%,10%
CCC(=O)NCCc1nc2cc(NC(=O)c3cccc([N+](=O)[O-])c3)ccc2n1C,u,u,3.5µM*,x,x,u
Cc1ccc(S(=O)(=O)NCC(c2ccc(N(C)C)cc2)N2CCc3ccccc32)cc1C (stereo not drawn),x,x,x,x,x,1%
COc1ccccc1/C=C/C=NC1C(=O)N(c2ccccc2)[N+](C)=C1C (stereo not drawn),2%,-2%,1%,x,x,u
Cc1ccc(Oc2ccc(-c3nc(N)nc(N)n3)cc2)cc1,-3%,16%,-3%,-4%,-10%,u
S=C(c1ccc(-c2ccc(Cl)cc2Cl)o1)N1CCCCC1,u,u,2.8µM*,3%,13µM*,4.8µM*
Cc1ccc(CNC(=O)c2cnc3ccccc3n2)cc1,-4%,-8%,3%,x,x,-15%
COc1ccc(C(=O)c2ccc(CC(=O)O)s2)cc1,-3%,2%,-3%,-2%,-7%,12µM*
COc1ccccc1CNC(=O)CSc1ccc(-c2sc(-c3ccccc3)nc2C)nn1,x,x,x,x,x,-19%
CCOc1cc(/C=N/NC(=O)c2cc3c(ccc4ccccc43)o2)ccc1O,3%,-16%,2%,x,x,u
C/C(=N\NC(=O)c1cccnc1)c1ccc(Br)cc1,17%,10%,6%,x,x,u
COc1ccc(/C=N/Nc2ccc(C(=O)O)cc2)c(OC)c1OC,2.8µM*,16%,3.2µM*,x,x,15µM*
Cc1nc(S/C(=C/c2ccc(-c3ccc(C(=O)O)cc3)o2)C(=O)O)n[nH]1,0%,1%,2%,x,x,u
O=C(Nc1ccc(Cl)c(Cl)c1)Nc1ccccn1,3.2µM*,u,4.5µM*,x,x,u
